Source: the supplement of paper PMC10849652
Targets with a hit are over-represented here; the source holds about 8,800 in all. About 0.5% of all pairs of compound and target were hits.

Columns and labels:
Experiment in all cases: log2 fold change, soluble protein after heating vs DMSO (PISA); higher = thermal stabilisation; K562 lysate, 10 uM; active = over 0.2 and 3.5 SD of the protein, either way, in both replicates (recomputed)
[1] = compound: C1=CC=C(C=C1)[C@H](COC2=CC3=C(C=C2)NC(=O)N3)NC(=O)C4=CC=CN(C4=O)CC5=CC(=C(C=C5)F)F
In short: (§1)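 Thermal stability, expressed as log-two fold change relative to solvent controls, is given from duplicates. Crude K562 extract in PBS pH 7.4 with 1 mM MgCl2, at 1 mg/mL protein, was treated with 10 μM compound for 30 min and heated in aliquots for 3 min across 48°C-58°C. After pooling, adjustment to 0.5% NP-40 at 4°C and centrifugation at 21,000xg for 90 min, supernatant protein was measured by TMTpro 16plex LC-MS/MS with channel sums equalised.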

[2] = compound: CC1=C(SC2=C1C(=N[C@H](C3=NN=C(N32)C)CC(=O)N)C4=CC=C(C=C4)Cl)C
In short: as §1

[3] = compound: CC1=C2C(=CC=C1)N=C(N(C2=O)C3=CC=CC=C3C)CN4C=NC5=C(N=CN=C54)N
In short: as §1

[4] = compound: Cc1sc2c(c1C)C(c1ccc(Cl)cc1)=N[C@@H](CC(=O)OC(C)(C)C)c1nnc(C)n1-2
In short: as §1

[5] = compound: c1ccc([C@@H]2C[C@H]2NC2CCNCC2)cc1
In short: as §1

Measured: log2 fold change

SAP30 (UniProt O75446)
inactive: [1] 0.029 | [2] -0.029 | [3] 0.009 | [4] 0.014 | [5] -0.026

RAB3IL1 (UniProt E9PK89)
inactive: [1] -0.109 | [2] 0.057 | [3] 0.014 | [4] -0.189 | [5] -0.006

RCOR1 (UniProt Q9UKL0)
Chain of UniProt Q9UKL0 (Q9UKL0 whole entry, looked up): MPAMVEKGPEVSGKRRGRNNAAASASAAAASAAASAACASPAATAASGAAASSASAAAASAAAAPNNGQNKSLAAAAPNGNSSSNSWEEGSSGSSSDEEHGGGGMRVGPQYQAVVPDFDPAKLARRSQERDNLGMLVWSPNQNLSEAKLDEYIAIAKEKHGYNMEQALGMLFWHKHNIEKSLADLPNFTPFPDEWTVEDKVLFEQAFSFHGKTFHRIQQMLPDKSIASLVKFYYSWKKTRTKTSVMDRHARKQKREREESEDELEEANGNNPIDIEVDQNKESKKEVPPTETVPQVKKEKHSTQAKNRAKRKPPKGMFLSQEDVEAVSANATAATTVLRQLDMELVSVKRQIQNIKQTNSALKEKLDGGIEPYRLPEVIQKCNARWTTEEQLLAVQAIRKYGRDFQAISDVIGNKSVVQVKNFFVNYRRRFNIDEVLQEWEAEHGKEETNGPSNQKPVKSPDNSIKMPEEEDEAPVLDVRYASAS
inactive: [1] -0.034 | [2] 0.03 | [3] -0.003 | [4] -0.023
active: [5] 0.494

RASA3 (UniProt Q14644)
inactive: [1] -0.066 | [2] 0.149 | [3] 0.078 | [4] 0.078 | [5] 0.047

RIOK3 (UniProt O14730)
inactive: [1] 0.002 | [2] 0.052 | [3] 0.053 | [4] -0.007 | [5] 0.016

SEC16A isoform 5 (UniProt O15027)
inactive: [1] -0.013 | [2] -0.005 | [3] 0.067 | [4] 0.036 | [5] 0.011

RFC3 (UniProt P40938)
inactive: [1] -0.032 | [2] 0.003 | [3] 0.026 | [4] 0.055 | [5] 0.024

SELENOK (UniProt Q9Y6D0)
Chain of UniProt Q9Y6D0 (Q9Y6D0 whole entry, looked up): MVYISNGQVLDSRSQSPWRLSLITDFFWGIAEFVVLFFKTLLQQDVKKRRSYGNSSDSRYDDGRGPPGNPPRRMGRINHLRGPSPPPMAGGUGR
inactive: [1] 0.061 | [2] -0.074 | [3] -0.05 | [4] -0.181 | [5] -0.311

RPN2 (UniProt P04844)
inactive: [1] -0.001 | [2] -0.01 | [3] 0.01 | [4] -0.008 | [5] -0.009

R3HCC1 (UniProt Q9Y3T6)
Chain of UniProt Q9Y3T6 (Q9Y3T6 whole entry, looked up, one chain of several): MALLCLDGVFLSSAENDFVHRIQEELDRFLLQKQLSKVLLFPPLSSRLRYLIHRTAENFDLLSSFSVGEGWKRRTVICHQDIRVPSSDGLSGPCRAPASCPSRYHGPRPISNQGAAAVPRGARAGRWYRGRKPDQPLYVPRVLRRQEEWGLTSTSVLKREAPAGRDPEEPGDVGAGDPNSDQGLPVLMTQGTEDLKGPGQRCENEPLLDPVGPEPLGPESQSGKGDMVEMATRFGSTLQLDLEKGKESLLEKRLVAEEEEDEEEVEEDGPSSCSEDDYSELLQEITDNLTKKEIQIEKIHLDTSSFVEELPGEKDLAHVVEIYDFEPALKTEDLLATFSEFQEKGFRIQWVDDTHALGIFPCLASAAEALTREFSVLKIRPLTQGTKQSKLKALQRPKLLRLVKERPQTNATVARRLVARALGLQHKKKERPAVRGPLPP
inactive: [1] 0.014 | [2] 0.015 | [3] 0.006 | [4] -0.014 | [5] -0.047

RBBP7 (UniProt Q16576)
inactive: [1] -0.029 | [2] 0.013 | [3] 0.009 | [4] -0.042

RSU1 (UniProt Q15404)
inactive: [1] 0.056 | [2] 0.004 | [3] -0.004 | [4] -0.017 | [5] 0.157

RAB5IF isoform 5 (UniProt Q9BUV8)
Chain of UniProt Q9BUV8 (Q9BUV8 whole entry, looked up): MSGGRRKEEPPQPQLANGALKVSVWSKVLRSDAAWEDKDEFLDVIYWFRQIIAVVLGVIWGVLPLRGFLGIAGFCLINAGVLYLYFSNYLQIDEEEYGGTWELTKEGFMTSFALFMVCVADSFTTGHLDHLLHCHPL
inactive: [1] 0.01 | [2] -0.096 | [3] 0.019 | [4] -0.085 | [5] 0.364

RAB21 (UniProt Q9UL25)
inactive: [1] -0.086 | [2] 0.036 | [3] 0.019 | [4] 0.055 | [5] 0.127

RNPS1 (UniProt Q15287)
Chain of UniProt Q15287 (Q15287 whole entry, looked up): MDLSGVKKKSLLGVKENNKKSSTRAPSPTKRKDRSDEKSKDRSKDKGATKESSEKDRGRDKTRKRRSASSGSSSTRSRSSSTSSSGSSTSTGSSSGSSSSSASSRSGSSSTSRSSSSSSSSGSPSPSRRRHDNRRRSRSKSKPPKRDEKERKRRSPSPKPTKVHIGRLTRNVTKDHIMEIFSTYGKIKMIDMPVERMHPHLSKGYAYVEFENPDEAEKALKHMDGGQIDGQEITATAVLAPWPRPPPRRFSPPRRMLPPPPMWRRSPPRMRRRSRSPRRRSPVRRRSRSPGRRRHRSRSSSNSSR
inactive: [1] 0.014 | [2] -0.003 | [3] 0.06 | [4] 0.036 | [5] 0.016

REEP6 (UniProt Q96HR9)
Chain of UniProt Q96HR9 (Q96HR9 whole entry, looked up): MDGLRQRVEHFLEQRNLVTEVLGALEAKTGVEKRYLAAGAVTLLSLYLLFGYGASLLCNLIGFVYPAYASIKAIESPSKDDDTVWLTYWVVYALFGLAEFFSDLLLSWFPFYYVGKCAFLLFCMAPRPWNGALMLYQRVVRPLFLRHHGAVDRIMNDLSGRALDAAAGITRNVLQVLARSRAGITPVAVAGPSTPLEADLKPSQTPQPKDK
inactive: [1] 0.038 | [2] -0.081 | [3] 0.005 | [4] -0.107 | [5] -0.181

RECQL5 (UniProt O94762)
inactive: [1] -0.081 | [2] 0.014 | [3] 0.011 | [4] -0.174 | [5] 0.064

RBMX (UniProt P38159)
inactive: [1] 0.089 | [2] -0.01 | [3] -0.004 | [4] -0.015 | [5] -0.072

RAP1B (UniProt P61224)
inactive: [1] 0.006 | [2] -0.023 | [3] 0.032 | [4] 0.055 | [5] 0.02

RLIM (UniProt Q9NVW2)
inactive: [1] 0.049 | [2] 0.135

SEC61G (UniProt P60059)
Chain of UniProt P60059 (P60059 whole entry, looked up): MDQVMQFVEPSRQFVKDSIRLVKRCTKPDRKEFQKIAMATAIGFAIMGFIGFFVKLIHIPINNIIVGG
inactive: [1] 0.269 | [2] -0.063 | [3] -0.016 | [4] -0.065 | [5] -0.225

RNASEH2B (UniProt Q5TBB1)
inactive: [1] 0.056 | [2] -0.008 | [3] -0.032 | [4] 0.038 | [5] 0.049

RPS4X (UniProt P62701)
inactive: [1] 0.02 | [2] 0.029 | [3] -0.009 | [4] 0.044 | [5] 0.066

RAB8B (UniProt Q92930)
inactive: [1] -0.067 | [2] 0.013 | [3] -0.041 | [4] -0.012 | [5] 0.146

RCOR3 isoform 3 (UniProt Q9P2K3)
inactive: [1] -0.026 | [2] 0.009 | [3] 0.046 | [4] 0.011
active: [5] 0.394

SESN2 (UniProt P58004)
inactive: [1] -0.074 | [2] 0.01 | [3] -0.025 | [4] -0.004 | [5] -0.01

RPAP1 (UniProt Q9BWH6)
inactive: [1] -0.006 | [2] 0.018 | [3] 0.015 | [4] -0.038 | [5] 0.028

RDH14 (UniProt Q9HBH5)
Chain of UniProt Q9HBH5 (Q9HBH5 whole entry, looked up): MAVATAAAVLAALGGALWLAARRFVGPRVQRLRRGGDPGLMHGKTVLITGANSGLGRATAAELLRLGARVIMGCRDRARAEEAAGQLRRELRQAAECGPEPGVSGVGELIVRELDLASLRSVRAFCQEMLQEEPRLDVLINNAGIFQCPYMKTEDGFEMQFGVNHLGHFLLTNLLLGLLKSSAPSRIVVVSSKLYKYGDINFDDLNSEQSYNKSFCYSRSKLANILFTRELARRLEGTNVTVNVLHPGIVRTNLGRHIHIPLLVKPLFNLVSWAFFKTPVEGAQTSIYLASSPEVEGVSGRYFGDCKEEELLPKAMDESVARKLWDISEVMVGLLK
inactive: [1] 0.123 | [2] -0.016 | [3] -0.076 | [4] 0.102 | [5] -0.058

RNF40 (UniProt O75150)
inactive: [1] 0 | [2] -0.02 | [3] 0.007 | [4] -0.003 | [5] 0.041

RABGGTB (UniProt P53611)
Chain of UniProt P53611 (P53611 whole entry, looked up): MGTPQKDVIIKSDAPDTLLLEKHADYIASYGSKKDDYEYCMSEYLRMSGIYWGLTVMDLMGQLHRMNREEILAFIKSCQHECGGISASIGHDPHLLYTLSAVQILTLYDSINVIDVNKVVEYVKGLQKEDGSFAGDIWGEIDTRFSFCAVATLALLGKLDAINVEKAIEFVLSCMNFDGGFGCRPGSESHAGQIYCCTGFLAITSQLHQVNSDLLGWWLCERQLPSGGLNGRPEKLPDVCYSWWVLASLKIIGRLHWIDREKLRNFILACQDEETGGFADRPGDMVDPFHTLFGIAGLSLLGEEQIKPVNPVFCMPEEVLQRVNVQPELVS
inactive: [1] -0.102 | [2] -0.01 | [3] 0.005 | [4] -0.048 | [5] -0.017

RRM1 (UniProt P23921)
Chain of UniProt P23921 (P23921 whole entry, looked up): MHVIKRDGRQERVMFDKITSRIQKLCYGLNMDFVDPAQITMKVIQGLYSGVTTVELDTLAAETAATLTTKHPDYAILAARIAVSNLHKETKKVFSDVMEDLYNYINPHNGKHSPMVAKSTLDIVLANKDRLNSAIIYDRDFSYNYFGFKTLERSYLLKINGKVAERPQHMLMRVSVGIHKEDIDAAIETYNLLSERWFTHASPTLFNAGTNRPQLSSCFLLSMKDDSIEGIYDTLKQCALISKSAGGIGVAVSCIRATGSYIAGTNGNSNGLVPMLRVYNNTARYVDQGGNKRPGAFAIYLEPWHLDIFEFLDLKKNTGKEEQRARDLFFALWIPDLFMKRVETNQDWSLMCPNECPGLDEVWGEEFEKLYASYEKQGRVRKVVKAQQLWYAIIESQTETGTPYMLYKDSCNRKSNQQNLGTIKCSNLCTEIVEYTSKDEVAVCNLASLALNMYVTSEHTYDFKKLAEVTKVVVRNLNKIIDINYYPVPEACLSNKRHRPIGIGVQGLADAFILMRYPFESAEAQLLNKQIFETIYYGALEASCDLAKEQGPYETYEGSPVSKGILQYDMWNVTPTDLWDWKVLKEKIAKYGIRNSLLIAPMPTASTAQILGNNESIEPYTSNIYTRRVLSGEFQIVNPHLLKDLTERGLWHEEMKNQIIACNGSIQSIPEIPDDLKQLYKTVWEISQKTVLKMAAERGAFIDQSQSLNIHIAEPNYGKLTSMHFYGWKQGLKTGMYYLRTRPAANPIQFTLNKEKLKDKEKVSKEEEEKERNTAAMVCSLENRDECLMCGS
inactive: [1] 0.014 | [2] 0.028 | [3] 0.042 | [4] 0.028 | [5] 0.004

RMC1 (UniProt Q96DM3)
inactive: [1] -0.013 | [2] 0.018 | [3] -0.052 | [4] 0.05 | [5] 0.007

RBM23 isoform 2 (UniProt Q86U06)
inactive: [1] -0.118 | [2] -0.084 | [3] 0.06 | [4] 0.011 | [5] -0.002

RAB6D (UniProt Q53S08)
Chain of UniProt Q53S08 (Q53S08 whole entry, looked up): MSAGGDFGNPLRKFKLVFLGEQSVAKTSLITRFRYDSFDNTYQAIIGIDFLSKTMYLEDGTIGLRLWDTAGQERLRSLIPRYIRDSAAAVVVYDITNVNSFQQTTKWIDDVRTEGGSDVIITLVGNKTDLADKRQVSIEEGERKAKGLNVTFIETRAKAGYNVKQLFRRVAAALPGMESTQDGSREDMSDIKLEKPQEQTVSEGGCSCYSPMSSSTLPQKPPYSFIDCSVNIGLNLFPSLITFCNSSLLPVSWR
inactive: [1] -0.045 | [2] 0.01 | [3] 0.034 | [4] -0.003 | [5] -0.045

RAB1B (UniProt Q9H0U4)
inactive: [1] -0.015 | [2] 0.021 | [3] 0.056 | [4] 0.013 | [5] -0.17

QTRT2 isoform 4 (UniProt Q9H974)
inactive: [1] -0.004 | [2] 0.014 | [3] -0.03 | [4] -0.019 | [5] -0.157

RAPGEF2, A0A2R8YGD3
active: [5] -0.32
inactive: [1] -0.043 | [2] 0.021 | [3] -0.046 | [4] -0.003

RBM4 (UniProt Q9BWF3)
inactive: [1] 0 | [2] 0.016 | [3] 0.022 | [4] 0.03 | [5] -0.007

RNF213, A0A0A0MTC1
inactive: [1] -0.02 | [2] -0.007 | [3] 0.069 | [4] 0.004 | [5] 0.045

SCD (UniProt O00767)
inactive: [1] -0.016 | [2] -0.007 | [3] 0.103 | [4] -0.179 | [5] -0.184

RRAGA (UniProt Q7L523)
inactive: [1] 0.024 | [2] -0.039 | [3] 0.01 | [4] -0.045 | [5] -0.036

RIC1 (UniProt Q4ADV7)
Chain of UniProt Q4ADV7 (Q4ADV7 whole entry, looked up): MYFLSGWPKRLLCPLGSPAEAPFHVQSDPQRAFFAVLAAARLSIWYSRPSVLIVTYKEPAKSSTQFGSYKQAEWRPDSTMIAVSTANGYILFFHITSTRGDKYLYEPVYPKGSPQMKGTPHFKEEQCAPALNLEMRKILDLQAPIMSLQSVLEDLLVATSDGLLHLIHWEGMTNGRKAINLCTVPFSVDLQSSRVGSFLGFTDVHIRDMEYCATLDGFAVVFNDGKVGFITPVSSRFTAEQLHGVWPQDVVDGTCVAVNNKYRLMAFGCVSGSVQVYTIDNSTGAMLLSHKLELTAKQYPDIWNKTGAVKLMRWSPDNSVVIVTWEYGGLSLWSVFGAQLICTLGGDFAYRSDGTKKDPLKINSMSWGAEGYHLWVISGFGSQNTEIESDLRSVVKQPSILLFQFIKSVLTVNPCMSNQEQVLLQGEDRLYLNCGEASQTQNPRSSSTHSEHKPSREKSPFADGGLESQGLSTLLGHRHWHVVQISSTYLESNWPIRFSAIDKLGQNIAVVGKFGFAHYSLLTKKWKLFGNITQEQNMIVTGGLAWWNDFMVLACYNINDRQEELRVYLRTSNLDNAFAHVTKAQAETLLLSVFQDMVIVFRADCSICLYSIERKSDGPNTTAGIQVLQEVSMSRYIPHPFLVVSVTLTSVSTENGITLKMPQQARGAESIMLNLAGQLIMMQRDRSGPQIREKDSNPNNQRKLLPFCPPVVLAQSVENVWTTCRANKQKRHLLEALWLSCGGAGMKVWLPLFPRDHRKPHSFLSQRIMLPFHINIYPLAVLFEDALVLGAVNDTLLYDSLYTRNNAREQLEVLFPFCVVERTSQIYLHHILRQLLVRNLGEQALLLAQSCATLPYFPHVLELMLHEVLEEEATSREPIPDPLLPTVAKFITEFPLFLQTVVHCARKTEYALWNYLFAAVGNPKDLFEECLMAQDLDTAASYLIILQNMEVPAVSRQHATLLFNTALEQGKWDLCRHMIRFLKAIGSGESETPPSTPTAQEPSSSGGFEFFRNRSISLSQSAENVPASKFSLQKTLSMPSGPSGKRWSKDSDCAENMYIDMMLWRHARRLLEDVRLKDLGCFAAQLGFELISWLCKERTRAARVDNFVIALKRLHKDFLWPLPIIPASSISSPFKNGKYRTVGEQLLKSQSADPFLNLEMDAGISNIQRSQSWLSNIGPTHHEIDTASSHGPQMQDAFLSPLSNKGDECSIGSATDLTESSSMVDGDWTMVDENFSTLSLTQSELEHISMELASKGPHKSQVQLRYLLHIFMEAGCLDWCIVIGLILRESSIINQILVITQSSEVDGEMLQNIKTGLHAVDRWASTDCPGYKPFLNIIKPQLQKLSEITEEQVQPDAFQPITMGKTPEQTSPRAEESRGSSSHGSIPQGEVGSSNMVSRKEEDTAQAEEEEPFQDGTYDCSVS
inactive: [1] -0.086 | [2] 0.186 | [3] 0 | [4] 0.081 | [5] 0.138

RAB27A (UniProt P51159)
inactive: [1] 0.052 | [2] 0.028 | [3] -0.007 | [4] -0.013 | [5] 0.181

RINT1 (UniProt Q6NUQ1)
inactive: [1] -0.021 | [2] -0.008 | [3] 0.019 | [4] -0.008 | [5] 0.026

REXO4 (UniProt Q9GZR2)
inactive: [1] 0.009 | [2] -0.003 | [3] 0.029 | [4] 0.051 | [5] 0.138

RIPK1 (UniProt Q13546)
inactive: [1] -0.019 | [2] -0.015 | [3] -0.009 | [4] -0.04 | [5] -0.021

RAD50 isoform 2 (UniProt Q92878)
inactive: [1] -0.002 | [2] -0.031 | [3] 0.004 | [4] 0.008 | [5] 0.009

RAI14 isoform 2 (UniProt Q9P0K7)
inactive: [1] 0.002 | [2] -0.052 | [3] -0.02 | [4] -0.041 | [5] -0.033

RIOK1 (UniProt Q9BRS2)
inactive: [1] -0.026 | [2] -0.031 | [3] -0.003 | [4] -0.006 | [5] -0.015

RNF168 (UniProt Q8IYW5)
inactive: [1] -0.008 | [2] -0.052 | [3] 0.017 | [4] 0.061 | [5] -0.068

RPS9 (UniProt P46781)
inactive: [1] 0.003 | [2] 0.038 | [3] -0.007 | [4] 0.1 | [5] 0.124

RXRB isoform 3 (UniProt P28702)
inactive: [1] -0.214 | [2] -0.018 | [3] -0.151 | [4] -0.057 | [5] 0.06

RPLP0P6 (UniProt Q8NHW5)
inactive: [1] 0.052 | [2] -0.038 | [3] -0.002 | [4] -0.026 | [5] -0.027
